Source: PubChem BioAssay AID1159580 (chemical genetic matrix, 2015)
Where “and” joins values, the source holds several entries; their conditions need not be identical. Equal entries are not always repeated. In all, about 5,500 compounds went through this assay and about 2,000 (36%) were called active. Not shown: some 18% with an inconclusive outcome. No stated cut-off is given here; in the data, active means normalized growth mostly below about 0.91 (no sharp cut-off); inconclusive means no clear call, values can overlap the other calls; inactive means mostly above about 0.92. The list shows a part of the results.

Test: chemical genetic growth profiling, strain panel (AID 1159580);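 further: tested at 20 µM; growth read once vehicle control cultures reached saturation at 30 °C; 1 = growth at the plate median or of vehicle wells; lower values mean less growth of the strain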
Details: S. cerevisiae deletion strains, growth OD

Measured: normalized growth

O[N+]1=CC=CCC1=S.On1ccccc1=S.[Zn]
active: locus YAL013W, strain DEP1, hits give low values 0.0588 | locus YAL021C, strain ccr4, hits give low values 0.0689 | locus YAL026C, strain drs2, hits give low values 0.0618 | locus YAL030W, strain snc1, hits give low values 0.0584 | locus YBL061C, strain skt5, hits give low values 0.0681 | locus YBR009C, strain hhf1, hits give low values 0.0728 | locus YBR021W, strain FUR4, hits give low values 0.0965 | locus YBR023C, strain chs3, hits give low values 0.0675 | locus YBR171W, strain sec66, hits give low values 0.0802 | locus YBR229C, strain ROT2, hits give low values 0.052 | locus YBR231C, strain swc5, hits give low values 0.0683 | locus YBR279W, strain paf1, hits give low values 0.0672 | locus YCL011C, strain gbp2, hits give low values 0.0581 | locus YCL016C, strain dcc1, hits give low values 0.0685 | locus YCL029C, strain bik1, hits give low values 0.0621 | locus YCL061C, strain MRC1, hits give low values 0.0686 | locus YCL069W, strain vba3, hits give low values 0.0611 | locus YCR088W, strain abp1, hits give low values 0.0601 | locus YDL005C, strain med2, hits give low values 0.081 | locus YDL035C, strain GPR1, hits give low values 0.0513 | locus YDL040C, strain nat1, hits give low values 0.061 | locus YDL074C, strain BRE1, hits give low values 0.0852 | locus YDL101C, strain DUN1, hits give low values 0.0624 | locus YDL185W, strain tfp1, hits give low values 0.0604 | locus YDL192W, strain arf1, hits give low values 0.0611 | locus YDR001C, strain nth1, hits give low values 0.0598 | locus YDR069C, strain doa4, hits give low values 0.0662 | locus YDR101C, strain arx1, hits give low values 0.0573 | locus YDR137W, strain rgp1, hits give low values 0.0942 | locus YDR150W, strain NUM1, hits give low values 0.0564 | locus YDR159W, strain sac3, hits give low values 0.104 | locus YDR162C, strain NBP2, hits give low values 0.0519 | locus YDR195W, strain ref2 0.122 | locus YDR297W, strain sur2, hits give low values 0.0587 | locus YDR318W, strain mcm21, hits give low values 0.0644 | locus YDR334W, strain swr1, hits give low values 0.0636 | locus YDR335W, strain msn5, hits give low values 0.0604 | locus YDR388W, hits give low values 0.0563 | locus YDR392W, strain spt3, hits give low values 0.102 | locus YDR502C, strain sam2, hits give low values 0.0617 | locus YEL003W, strain gim4, hits give low values 0.0591 | locus YEL037C, strain rad23, hits give low values 0.0593 | locus YEL061C, strain CIN8 (second series), hits give low values 0.0642 | locus YEL061C, strain CIN8, hits give low values 0.0538 | locus YER015W, strain faa2, hits give low values 0.0649 | locus YER016W, strain bim1, hits give low values 0.0653 | locus YER110C, hits give low values 0.0752 | locus YER111C, strain swi4, hits give low values 0.0747 | locus YER155C, strain BEM2 (second series), hits give low values 0.0952 | locus YER155C, strain BEM2, hits give low values 0.0682 | locus YER167W, strain BCK2, hits give low values 0.0543 | locus YFR010W, strain ubp6, hits give low values 0.0685 | locus YGL078C, strain dbp3, hits give low values 0.0615 | locus YGL086W, strain mad1, hits give low values 0.0569 | locus YGL167C, strain pmr1, hits give low values 0.0764 | locus YGL173C, strain kem1, hits give low values 0.0718 | locus YGL227W, strain vid30, hits give low values 0.0622 | locus YGL240W, strain doc1, hits give low values 0.0817 | locus YGL248W, strain PDE1, hits give low values 0.0522 | locus YGL253W, strain hxk2, hits give low values 0.0558 | locus YGR078C, strain PAC10, hits give low values 0.0545 | locus YGR135W, strain pre9, hits give low values 0.0622 | locus YGR252W, strain gcn5, hits give low values 0.164 | locus YHR013C, strain ard1, hits give low values 0.117 | locus YHR027C, strain rpn1, hits give low values 0.0678 | locus YHR030C, strain SLT2, hits give low values 0.0537 and 0.0956 | locus YHR079C, strain IRE1 (second series), hits give low values 0.0577 | locus YHR079C, strain IRE1, hits give low values 0.111 | locus YHR094C, strain hxt1, hits give low values 0.0579 | locus YHR129C, strain ARP1, hits give low values 0.0604 | locus YHR142W, strain chs7, hits give low values 0.0777 | locus YHR200W, strain rpn10, hits give low values 0.0589 | locus YIL066C, strain RNR3, hits give low values 0.0511 | locus YIL073C, strain SPO22, hits give low values 0.113 | locus YIL125W, strain kgd1, hits give low values 0.0608 | locus YIR030C, strain dcg1, hits give low values 0.0598 | locus YJL092W, strain hpr5, hits give low values 0.0603 | locus YJL095W, strain BCK1 (second series), hits give low values 0.0629 | locus YJL095W, strain BCK1, hits give low values 0.0641 and 0.0953 | locus YJL115W, strain asf1, hits give low values 0.0768 | locus YJL129C, strain trk1, hits give low values 0.0933 | locus YJL134W, strain LCB3, hits give low values 0.0509 | locus YJL154C, strain vps35, hits give low values 0.064 | locus YJL164C, strain tpk1, hits give low values 0.0692 | locus YJL166W, strain qcr8, hits give low values 0.0996 | locus YJL168C, strain set2, hits give low values 0.0599 | locus YJL187C, strain SWE1 (second series), hits give low values 0.0508 | locus YJL187C, strain SWE1, hits give low values 0.0629
